In the supplement of paper PMC3334620:
In all, about 33,000 sequences were measured (“E-score (-0.5 to 0.5)”: median about -0.053, highest 2% from about 0.37 on). This is one part of a sample in which the highest values are shown more often than they occur.

Target: Hap1 (UniProt P0CE41)
Test: PBM E-score (8-mer binding enrichment) (E-score (-0.5 to 0.5)); higher = stronger / more preferred TF binding
Conditions: protein concentration: 200 nM; construct: GST-DNA-binding domain
Protocol: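 Universal 'all 10-mer' protein binding microarrays (Agilent AMADID 015681) probed with GST-tagged S. cerevisiae TFs (full-length or DBD) made by in vitro transcription/translation (PURExpress), about 100-200 nM. Bound TF was detected with fluorescent anti-GST. Each ungapped 8-mer (which stands for itself and its reverse complement) is scored by the PBM enrichment score (E-score), a modified Wilcoxon-Mann-Whitney statistic from -0.5 to +0.5, computed with the Universal PBM Analysis Suite. Scale: above 0.35 generally sequence-specific binding.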

UniProt P0CE41, sequence (P0CE41 whole entry): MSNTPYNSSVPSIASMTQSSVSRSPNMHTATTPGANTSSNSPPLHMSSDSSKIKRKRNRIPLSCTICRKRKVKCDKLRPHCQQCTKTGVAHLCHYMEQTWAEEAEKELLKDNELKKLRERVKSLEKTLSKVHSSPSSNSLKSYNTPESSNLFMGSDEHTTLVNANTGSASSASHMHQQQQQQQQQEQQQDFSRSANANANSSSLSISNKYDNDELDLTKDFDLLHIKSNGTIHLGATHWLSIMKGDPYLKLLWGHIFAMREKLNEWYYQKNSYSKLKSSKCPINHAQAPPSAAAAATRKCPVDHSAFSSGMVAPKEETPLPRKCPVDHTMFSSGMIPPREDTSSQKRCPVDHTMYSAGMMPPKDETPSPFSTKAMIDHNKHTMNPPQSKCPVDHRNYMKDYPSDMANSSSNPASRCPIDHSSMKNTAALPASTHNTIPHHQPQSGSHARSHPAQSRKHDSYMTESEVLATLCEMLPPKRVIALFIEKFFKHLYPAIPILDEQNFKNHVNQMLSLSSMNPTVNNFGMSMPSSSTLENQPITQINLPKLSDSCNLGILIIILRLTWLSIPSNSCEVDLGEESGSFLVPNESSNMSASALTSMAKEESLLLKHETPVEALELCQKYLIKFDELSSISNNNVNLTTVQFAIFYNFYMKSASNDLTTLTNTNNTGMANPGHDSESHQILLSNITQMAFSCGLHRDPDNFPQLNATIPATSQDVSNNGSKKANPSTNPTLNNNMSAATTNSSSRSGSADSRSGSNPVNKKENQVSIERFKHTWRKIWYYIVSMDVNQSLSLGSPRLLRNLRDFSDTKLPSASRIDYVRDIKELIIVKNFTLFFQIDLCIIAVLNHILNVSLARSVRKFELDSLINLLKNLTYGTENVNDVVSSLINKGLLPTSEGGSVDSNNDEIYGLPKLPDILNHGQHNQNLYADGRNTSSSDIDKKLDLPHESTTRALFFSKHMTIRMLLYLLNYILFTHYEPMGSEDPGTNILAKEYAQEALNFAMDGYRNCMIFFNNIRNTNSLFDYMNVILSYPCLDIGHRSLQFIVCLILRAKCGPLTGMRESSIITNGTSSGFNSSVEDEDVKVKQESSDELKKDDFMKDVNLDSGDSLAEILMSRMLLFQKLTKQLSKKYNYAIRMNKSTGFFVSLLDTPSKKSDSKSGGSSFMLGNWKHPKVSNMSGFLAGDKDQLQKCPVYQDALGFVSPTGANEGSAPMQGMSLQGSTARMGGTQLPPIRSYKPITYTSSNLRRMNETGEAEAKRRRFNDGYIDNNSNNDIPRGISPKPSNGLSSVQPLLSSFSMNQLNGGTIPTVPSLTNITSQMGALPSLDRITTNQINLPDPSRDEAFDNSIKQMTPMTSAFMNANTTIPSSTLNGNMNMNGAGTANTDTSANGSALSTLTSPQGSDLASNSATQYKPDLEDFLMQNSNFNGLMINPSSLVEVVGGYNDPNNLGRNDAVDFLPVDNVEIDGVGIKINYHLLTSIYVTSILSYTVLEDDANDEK

Point of comparison: CGGCCGAA, “PBM E-score” value 0.449. Against it:
- ATCCTCGA — lower, -0.107
- AAACGCCC — lower, 0.263
- GTCCCGAC — lower, 0.243
- AGGCGGCC — lower, 0.0302
- AGTTCGGA — lower, 0.366
- GGTTCGAA — lower, 0.00151
- GGTTCGGA — lower, 0.373
- CGTTCGGC — lower, 0.291
- CGTTCGTA — lower, 0.0644
- CGTTCGGA — lower, 0.412
- GGCATACC — lower, 0.107
- CCCGGCTA — lower, 0.344
- ATGTTTCA — lower, -0.21
- CATGGTGG — lower, -0.137
- GCCCTCGC — lower, -0.0401
- CCCGTCTA — lower, -0.0612
- CGTACCTC — lower, -0.0658
- AACTGCTT — lower, -0.134
- CCTCCTCG — lower, -0.147
- ACCTGCTG — lower, -0.058
- AACCGGTA — lower, 0.331
- CACCGGTC — lower, 0.227
- TCCCGGGA — lower, 0.392
- CACCGGTG — lower, 0.24
- CACCGGTA — lower, 0.376
- GACCGGTA — lower, 0.243
- TACCGGGA — lower, 0.387
- GACCGGGA — lower, 0.329
- TCACGGGA — lower, 0.0121
- TACCGGTA — lower, 0.441
- CCCCGGGA — lower, 0.348
- AACCGGGA — lower, 0.193
- CAGTAGAA — lower, -0.229
- TTGCGCAA — lower, -0.00107
- CATGCAGC — lower, -0.164
- AGCTCGAC — lower, -0.227
- ATCAAGCG — lower, 0.0373
- AGCTCGGG — lower, 0.363
- CGCGACTA — lower, 0.197
- CCCTTAAG — lower, 0.13
- CCACCTGC — lower, -0.121
- GAAGACTA — lower, -0.0051
- CTTCTCCA — lower, -0.301
- CGGACATC — lower, 0.365
- CGGACATA — higher, 0.489
- CGGACAAA — lower, 0.405
- GGGACATA — lower, 0.0939
- CGGACAAG — lower, 0.357
- AGGACAAA — lower, -0.016
- CGAGTTGC — lower, -0.053
- ACAGCGCG — lower, 0.0018
- GGGGCGAA — lower, 0.127
- CGGGCGAA — lower, 0.375
- GGGGCGTA — lower, 0.00742
- CGGGCGAC — lower, 0.304
- CGGGCGTA — lower, 0.395
- AGGGCGTA — lower, -0.137
- AAAGGTGG — lower, -0.156
- ACGGCGAA — lower, 0.0956
- CCGAAGTC — lower, 0.318
- ATTGAACC — lower, -0.0801
- GGGCCGAA — lower, 0.311
- TGGCCGAA — lower, 0.261
- AGGCCGAC — lower, 0.32
- CGGCCAAG — lower, 0.195
- GGGCCGAC — lower, 0.312
- CGGCCGAG — the same, 0.449
- AGGCCGAG — lower, 0.303
- CGGCCGAC — lower, 0.415
- GTACTGAC — lower, -0.119
- CGCAGTCA — lower, -0.0499
- AGAGATGG — lower, -0.0221
- AAGTGCGA — lower, 0.00701
- ATGAGTCC — lower, 0.0718
- AACGACCC — lower, 0.00262
- AGGACAGC — lower, -0.0413
- GTCCGGGA — lower, 0.38
- GGCCGGGA — lower, 0.336
- CTCCGGGA — lower, 0.392
- CGCCGGGA — lower, 0.317
- CTCCGGGC — lower, 0.341
- ATCCGGGA — lower, 0.239
- CGTGGTTA — lower, -0.251
- AGTGGAAG — lower, 0.0152
- AATGGGCG — lower, -0.0792
- GAGGCGGC — lower, 0.0321
- GTTCGATA — lower, 0.0968
- GTCCGATA — higher, 0.463
- CTCCGATA — lower, 0.432
- CTACGATA — lower, -0.179
- ATCCGATA — higher, 0.453
- ATCCGATG — lower, 0.277
- GTACGATA — lower, -0.189
- CTCCGATC — lower, 0.311
- ATCCGATC — lower, 0.326
- CTAACGTC — lower, 0.00466
- TCGTACCA — lower, -0.114
- GAGGCCAA — lower, -0.0324
- AACTGTCA — lower, -0.212
- ACAAACGA — lower, -0.145
- CTCTGTCA — lower, -0.296
- TACCATGA — lower, -0.347
- AAGGGGGA — lower, -0.179
- GTCACCCA — lower, -0.158
- ATACCGCG — lower, 0.21
- ATACCGGA — lower, 0.437
- ATACCGGG — lower, 0.416
- ATACCGCA — lower, 0.284
- AGACCGGC — lower, 0.235
- ATACCGGC — lower, 0.398
- ATACCGTA — lower, 0.092
- CTACCGGA — lower, 0.412
- CTACCGCA — lower, 0.108
- CTACCGGC — lower, 0.29
- ATACCGTG — lower, 0.0634
- CTACCGAA — lower, 0.0576
- ATGGCTCA — lower, -0.343
- GGAAACCA — lower, -0.0131
- AGTACTTC — lower, 0.153
- CGCGCTTA — lower, 0.209
- CTGGAGGC — lower, -0.096
- AGACAAAC — lower, -0.0936
- CAATTCTG — lower, -0.284
- CCTCCTCA — lower, -0.13
- GATTCTAC — lower, -0.0077
- GTACCGCA — lower, 0.236
- GTACCGGA — lower, 0.393
- GTACCGTA — lower, 0.0486
- AGGGAGAA — lower, -0.0602
- AATGGTGT — lower, -0.0527
- ATAGTAGC — lower, 0.0136
- ACCCCGAG — lower, 0.348
- AACCCGAT — lower, 0.375
- GCCCCGAA — lower, 0.333
- ACCCCGAA — lower, 0.377
- ACCCCGAC — lower, 0.308
- ACCCCGAT — lower, 0.416
- AACCCGAC — lower, 0.32
- CCCCCGAA — lower, 0.312
- AACCCGAG — lower, 0.317
- CGCGTAAA — lower, 0.188
- AGTTATGG — lower, -0.0493
- ACTGTGCG — lower, -0.13
- ATCATCGC — lower, 0.0926
- AATTTCCA — lower, 0.0738
- CAGAAGCC — lower, -0.0458
- GTACGGAA — lower, 0.28
- CGCTCACG — lower, 0.118
- AATACCAT — lower, -0.0062
- ATGGTCAA — lower, -0.23
- CGGACTTC — lower, 0.405
- TGGACTAA — lower, -0.117
- CGGACTAA — lower, 0.411
- AGGACTTA — lower, 0.18
- GGGACTAA — lower, 0.0852
- GGGACTTA — lower, 0.0397
- CTGACTTC — lower, -0.0182
- AGGACTTC — lower, -0.152
- CGGACTTA — higher, 0.488
- CCTGGTCC — lower, 0.138
- GCCAGGAA — lower, -0.262
- ACCGGCGA — lower, 0.39
- TCCGGCGA — lower, 0.362
- GCCGGCGA — lower, 0.364
- GTCGGCGA — lower, 0.218
- ACCGGCGC — lower, 0.267
- ATCGGCGA — lower, 0.357
- ACCGGCGT — lower, 0.282
- ACCGGCGG — lower, 0.418
- CTCGGCGA — lower, 0.383
- ATGGACGA — lower, 0.0824
